Among all 340,000 compounds or so, about 990 (0.29%) were called active. Rule as the data show it: active = activation above about 18%; inactive = the rest. This excerpt belongs to a sample that is enriched for actives.
The molecules below were run against Mu-type opioid receptor (Homo sapiens) + Delta-type opioid receptor (Homo sapiens) (UniProt P35372+P41143) (assay: agonists of OPRM1-OPRD1 heterodimerization, primary screen, cell-based, luminescence (AID 504326;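 also: 0% = vehicle-treated cells and 100% = reference agonist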)). Settings: cells, at 9.3 µM, active compounds read high.
Mu-type opioid receptor (Homo sapiens) + Delta-type opioid receptor (Homo sapiens), sequence (P35372 whole entry, looked up): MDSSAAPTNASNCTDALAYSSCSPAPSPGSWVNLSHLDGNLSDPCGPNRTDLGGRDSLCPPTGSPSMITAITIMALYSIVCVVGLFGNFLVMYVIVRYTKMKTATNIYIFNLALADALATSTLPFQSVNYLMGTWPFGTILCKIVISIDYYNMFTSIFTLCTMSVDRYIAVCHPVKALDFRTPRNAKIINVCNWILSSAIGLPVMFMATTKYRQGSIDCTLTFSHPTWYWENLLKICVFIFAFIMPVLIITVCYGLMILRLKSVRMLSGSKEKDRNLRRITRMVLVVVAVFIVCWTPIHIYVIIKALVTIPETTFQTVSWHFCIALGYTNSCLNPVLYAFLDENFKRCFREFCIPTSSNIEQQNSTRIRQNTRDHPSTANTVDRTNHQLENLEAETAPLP
Mu-type opioid receptor (Homo sapiens) + Delta-type opioid receptor (Homo sapiens), sequence (P41143 whole entry, looked up): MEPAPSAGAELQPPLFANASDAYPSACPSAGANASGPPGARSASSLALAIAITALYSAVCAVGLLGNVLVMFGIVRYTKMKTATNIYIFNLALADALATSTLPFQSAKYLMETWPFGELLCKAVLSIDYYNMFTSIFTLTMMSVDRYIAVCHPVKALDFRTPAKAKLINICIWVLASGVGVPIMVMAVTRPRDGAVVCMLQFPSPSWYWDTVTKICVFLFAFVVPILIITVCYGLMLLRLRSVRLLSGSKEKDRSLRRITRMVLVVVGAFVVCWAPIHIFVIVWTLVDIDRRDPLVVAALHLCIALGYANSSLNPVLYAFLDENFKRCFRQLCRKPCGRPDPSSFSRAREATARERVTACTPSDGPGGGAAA

Compound	activation
COc1cc2nc(N3CCN(C(=O)[C@@H]4CCCO4)CC3)nc(N)c2cc1OC	-0.16% (inactive)
COc1ccc(C2NCc3ccc4c(c3-n3cccc32)OCO4)cc1OC (stereo not given)	-3.63% (inactive)
CC1(C)C(c2ccccc2)=NC(c2cccnc2)=[N+]1[O-]	-4.09% (inactive)
COC1C(O)C(C)OC(OC2CCC3(C=O)C(CCC4C3CCC3(C)C(C5=CC(=O)OC5)CCC43O)C2)C1O (stereo not given)	82.9% (active)
CCOC(=O)C1(c2ccccc2)CCN(CC(O)c2ccc(NC(C)=O)cc2)CC1 (stereo not given)	3.27% (inactive)
C[C@]12CC[C@H](O)C[C@H]1CC[C@@H]1C2CC[C@]2(C)[C@@H](C3=CC(=O)OC3)[C@@H](O)C[C@]12O (stereo not given in full)	62.4% (active)
C[C@]12CCC3C(CC[C@H]4C[C@@H](O)CC[C@]34C)C1C[C@@H](O)[C@H]2O (stereo not given in full)	-2.9% (inactive)
CC(=O)OC1C2(CC3N4C(=O)C5(CO)SSC4(CC31O)C(=O)N5C)OC(C)C(C)(C)C2=O (stereo not given)	-23.2% (inactive)
CCOC(=O)C1(CCc2ccccc2)CCN(Cc2ccco2)CC1	23.8% (active)
COC(=O)C1=C(c2c(C)noc2C)C[C@@H]2CC[C@H]1N2C(=O)NCc1ccc2c(c1)OCO2	-2.32% (inactive)
c1cc2c(cc1C1OCC3C(c4ccc5c(c4)OCO5)OCC13)OCO2 (stereo not given)	1.03% (inactive)
c1ccc2sc(C3CCCNC3)nc2c1 (stereo not given)	-2.28% (inactive)
CCOP(=O)(OCC)C(NC(=O)NC)C(N)=O (stereo not given)	-3.11% (inactive)
O=C1NC(=O)C(CCOc2ccccc2)(CCc2ccccc2)C(=O)N1	-1.87% (inactive)
CCCCC(=O)N/N=C/c1c(O)n(CC)c(=S)n(CC)c1=O	0.54% (inactive)
NC(=O)Cn1cc(C(=O)c2ccccc2F)c2ccccc21	-3.05% (inactive)
CCOC(=O)C1(Cc2ccc(Cl)cc2)CCN(C(C)CCn2cccn2)CC1 (stereo not given)	0.28% (inactive)
Cn1c(O)c(C=NCCCC(=O)O)c(=O)n(C)c1=O	-1.29% (inactive)
C[C@]12CCC3C(CC[C@H]4C[C@@H](O)CC[C@]34C)C1CC[C@@H]2O (stereo not given in full)	-1.31% (inactive)
CCC1(C)CC(CCNCc2ccc(N(C)C)cc2)(c2ccc(F)cc2)CCO1 (stereo not given)	125% (active)
